Source: the supplement of paper PMC4188521

The targets below were run with CCc1cnn2c(NCc3ccc[n+]([O-])c3)cc(N3CCCC[C@H]3CCO)nc12 [dinaciclib] (assay: cell viability remaining relative to DMSO control; higher = less cytotoxic (more viable cells)). Details: 100 nM; 24 h.
Experimental: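 Solid tumor cell lines were treated with dinaciclib (100 nM) for 24 hr. Viability was measured by CellTiter-Glo ATP luminescence and expressed as % of DMSO-treated control wells (mean of 2-6 plates, triplicate wells per plate).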

Target | cell viability remaining
OV56 | 59.1%
HS695T | 72.9%
HS600T | 93.8%
RPMI7951 | 45.3%
MDAMB436 | 67.8%
MFE319 | 78.3%
MDAMB231 | 57.6%
COLO800 | 36.9%
LS1034 | 75%
HLE | 37.7%
HEC265 | 46.7%
HEC151 | 39%
H747 | 73%
OE19 | 77.7%
EFE184 | 93.1%
H2122 | 48.2%
RL952 | 33.4%
SNU1 | 50.8%
CORL105 | 49%
SW1573 | 99%

Target | cell viability remaining
DAOY | 23.4%
TOV21G | 66.7%
LS180 | 85.7%
MSTO211H | 68.4%
COLO201 | 67.8%
MEWO | 52.8%
H82 | 12.6%
2313287 | 65.6%
H1703 | 5.5%
COLO792 | 8.9%
OE33 | 51.6%
SW837 | 79.8%
JIMT1 | 66.2%
CAOV3 | 42.2%
MDAMB468 | 29.1%
SAOS2 | 32.2%
CAPAN2 | 51.4%
MESSA | 33.4%
A172 | 73.1%
SKLMS1 | 82.9%
